Compound activity: PubChem, several laboratories
Jurkat NFkB inh = inhibitors of induced NF-kB luciferase reporter, primary screen, TCR NF-kB activation inhibitor project, cell-based, luminescence, uHTS; Jurkat, PMA/ionomycin-induced NF-kB luciferase reporter; inhibition, % at 4 µM; hit rate 0.53% among 330,000; AID 435003, 2010; in the data active = inhibition above about 50%
697 NFkB inh = inhibitors of PMA/ionomycin-induced NF-kB reporter, 697 cells, primary screen, B-cell NF-kB inhibitor project, cell-based, luminescence, uHTS; 697 B-cell NF-kB luciferase reporter, 16 h; inhibition, % at 4 µM; hit rate 0.33% among 330,000; AID 435022, 2010; in the data active = inhibition above about 35%
A1 inh = caspase 3/7 activation in MEF A1-2A-BIM cells, primary screen, A1 inhibitor project, cell-based, luminescence, HTS | hit rate 0.066% among 330,000 | caspase activation, % (no concentration beside the values) | Caspase-Glo 3/7 luminescence, 3 h; percent of clofoctol response, vehicle zero;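 active = over half of replicate activation scores above 10%, or exactly half above 10 with the replicate mean above 10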
NTR1 ag = agonists of human NTR1, primary screen, imaging, U2OS cells, beta-arrestin-GFP, high content | NTR1-U2OS beta-arrestin-GFP spot imaging, agonist mode | hit rate 0.17% among 330,000 | Neurotensin receptor type 1 (Homo sapiens), P30989 | activation, % at 20 µM | AID 493036, 2011;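 active = activation at or above 40% of the spot to cytoplasm intensity ratio, with at least 20 cells analyzed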;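 also: 0% = DMSO without peptide and 100% = 100 nM NTR1 peptide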
Beta apoptosis = inhibitors of cytokine-induced beta cell apoptosis, primary screen, luminescence; INS-1E cytokine-induced death, ATP luminescence, 48 h; percent of positive-control rescue, neutral wells zero; hit rate 0.8% among 300,000; protection from apoptosis, % (no concentration beside the values);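 active = Every replicate reaches about 75%, or at least half do and their mean reaches it too, limit read from the data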;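 also: 0% = cytokine-treated negative control wells and 100% = positive control rescue; higher means more ATP so stronger rescue from cytokine killing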
Mdm2 MdmX PPI = inhibitors of human Mdm2-MdmX association, primary screen, cell-based, luminescence, split luciferase, SaOS-2, uHTS; SaOS-2 split-luciferase Mdm2/MdmX complementation; inhibition, % at 8 µM; hit rate 3% among 330,000;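 active = inhibition of at least 50% at 8 µM in the primary screen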
Target sequence (O15151 whole entry, looked up): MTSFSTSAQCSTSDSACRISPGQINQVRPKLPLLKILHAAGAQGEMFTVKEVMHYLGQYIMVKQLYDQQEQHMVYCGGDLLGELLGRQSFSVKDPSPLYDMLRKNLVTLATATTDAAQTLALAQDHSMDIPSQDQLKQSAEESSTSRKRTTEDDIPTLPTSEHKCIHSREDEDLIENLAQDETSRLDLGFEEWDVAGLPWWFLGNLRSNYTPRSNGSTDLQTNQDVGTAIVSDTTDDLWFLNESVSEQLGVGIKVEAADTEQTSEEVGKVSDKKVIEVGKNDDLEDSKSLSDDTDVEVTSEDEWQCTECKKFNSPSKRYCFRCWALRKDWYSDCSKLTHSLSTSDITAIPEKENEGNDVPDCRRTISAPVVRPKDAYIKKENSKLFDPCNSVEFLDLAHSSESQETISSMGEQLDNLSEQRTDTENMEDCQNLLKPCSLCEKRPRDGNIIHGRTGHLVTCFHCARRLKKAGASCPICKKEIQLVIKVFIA
Target sequence (Q00987 whole entry, looked up): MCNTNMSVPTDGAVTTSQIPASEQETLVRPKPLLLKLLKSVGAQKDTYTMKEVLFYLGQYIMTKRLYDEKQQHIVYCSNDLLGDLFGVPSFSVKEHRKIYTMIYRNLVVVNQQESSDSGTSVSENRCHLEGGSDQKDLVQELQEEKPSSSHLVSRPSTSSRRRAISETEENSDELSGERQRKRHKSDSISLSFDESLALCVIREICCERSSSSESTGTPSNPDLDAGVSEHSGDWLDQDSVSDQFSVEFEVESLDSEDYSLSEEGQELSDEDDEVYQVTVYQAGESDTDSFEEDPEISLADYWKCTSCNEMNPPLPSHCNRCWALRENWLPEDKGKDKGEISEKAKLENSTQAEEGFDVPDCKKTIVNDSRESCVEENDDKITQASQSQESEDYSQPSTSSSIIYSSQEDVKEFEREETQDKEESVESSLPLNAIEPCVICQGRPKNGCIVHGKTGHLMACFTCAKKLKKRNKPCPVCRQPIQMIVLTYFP
Jurkat NFkB conf = PMA/ionomycin-induced NF-kB reporter inhibitors, Jurkat retest, confirmation, T-cell NF-kB inhibitor project, cell-based, luminescence, single concentration; shares compounds with Jurkat NFkB inh; Jurkat NF-kB luciferase, 16 h; inhibition, % at 4 µM; hit rate 27% among 2,700; AID 435020, 2010;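 active = inhibition reaching about 45% at 4 µM in either replicate, limit read from the data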;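 also: plate controls were PMA/ionomycin stimulated DMSO wells for no effect and unstimulated DMSO wells for full effect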
697 NFkB conf = PMA/ionomycin-induced NF-kB reporter inhibitors, 697 retest, confirmation, B-cell NF-kB inhibitor project, cell-based, luminescence, single concentration; inhibition, % at 4 µM; 697 B-cell NF-kB luciferase, 16 h; shares compounds with 697 NFkB inh; hit rate 35% among 2,000; AID 449746, 2010; in the data active = inhibition mostly above about 28%, no sharp cut-off; inactive = mostly below about 22%
Mdm2-MdmX conf = Mdm2-MdmX complex disruptors, retested hits, confirmation, luminescence, single concentration | shares compounds with Mdm2 MdmX PPI | Mdm2-MdmX binding, luminescent assay | inhibition, % at 8 µM | hit rate 55% among 10,000 | AID 489028, 2010; in the data active = inhibition above about 40%
Full FLuc ctr = full-length luciferase signal inhibition, confirmation, counter-screen for Mdm2/MdmX interaction inhibitor project, cell-based, single concentration, SaOS-2. shares compounds with Mdm2 MdmX PPI. SaOS-2 full-length luciferase counterscreen, luminescence. inhibition, % at 8 µM. hit rate 77% among 6,200;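 active = mean inhibition at 8 µM reaching about 37%, which flags the compound as non-specific, limit read from the data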;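 also: p53-null SaOS-2 cells with luciferase driven by a doxycycline-inducible promoter; compound on cells about two nights before reading with doxycycline added after day one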
Starred values were filed as active, the others as inactive; i = inactive; . = no result shown. In the library only some 3.8% were active in any assay of this set; here they are far more common.

SMILES	Jurkat NFkB inh	697 NFkB inh	A1 inh	NTR1 ag	Beta apoptosis	Mdm2 MdmX PPI	Jurkat NFkB conf	Mdm2-MdmX conf	Full FLuc ctr	others
COc1ccccc1C(=O)Nc1nc2ccccc2s1	61.7*	2.2	-7.8	1.0	46.4	93.2*	71.1*	90.0*	31.7
COc1ccc(S(=O)(=O)N2CCOCC2)cc1NC(=O)COc1ccc(C)cc1	10.7	12.0	-0.2	-1.3	3.2	24.3	.	.	.
c1ccc(N2CCN(c3nc4cc5c(cc4s3)OCO5)CC2)cc1	-51.9	-204.3	-3.3	0.2	1.4	-101.0	.	.	.
CCOc1ccc(CCNC(=O)COC(=O)CNC(=O)c2ccc(Br)o2)cc1OCC	6.2	14.5	-0.2	0.5	-4.2	2.3	.	.	.
CCOC(=O)c1c(C)[nH]c(C)c1C(=O)COC(=O)/C=C/c1ccc(OC)cc1	50.9*	-39.5	.	4.1	.	69.2*	17.1	77.1*	53.1*
c1ccc(OCc2nnc(-c3ccccc3)o2)cc1	-58.7	-39.0	-0.6	-0.5	0.6	-42.2	.	.	.
CC(C)(C)C(=O)Nc1ccc(NC(=O)c2ccco2)nc1	77.9*	-32.8	-1.4	2.1	2.0	90.1*	87.9*	92.4*	58.5*
Cc1ccc(S(=O)(=O)Nc2ccc3cn[nH]c3c2)c(C)c1	1.8	-1.4	0.1	2.8	1.0	36.9	.	.	.
COc1ccc(N2CC(C(=O)Nc3cc(C(F)(F)F)ccc3N3CCCC3)CC2=O)c(OC)c1 (stereo not given)	39.2	1.8	0.8	1.1	-1.8	35.7	.	.	.
O=C(N/N=C/c1ccsc1)c1cc(-c2ccncc2)nc2ccccc12	55.3*	-75.2	-0.2	2.1	7.0	51.9*	19.1	38.1	66.3*
CCN(C(=O)CSc1ccc2ccccc2n1)C1CCCCC1	-8.1	0.8	0.6	5.5	-1.5	15.4	.	.	.
Cc1ccc(N(C)S(=O)(=O)c2ccc(-c3cnc(C4CC4)o3)cc2)cc1	51.9*	-4.4	2.8	3.3	25.1	61.0*	52.4*	55.4*	78.7*
Brc1ccc2nc(-c3c[nH]c4ccccc34)cn2c1	-152.5	-144.9	-0.2	0.8	-2.2	-268.4	-54.2	.	.
CCOC(=O)c1c(NC(=O)N/N=C/c2ccc(O)c(OC)c2)sc(C(C)=O)c1C	58.0*	-197.6	-0.8	14.7	1.2	68.2*	32.7	23.5	.
COc1ccc(/C=N/NC(=O)CCn2cnc(-c3ccccc3)c2-c2ccccc2)cc1	56.5*	8.0	-0.5	4.7	35.4	58.0*	26.9	71.5*	95.6*
COC(=O)[C@@H]1Cc2c([nH]c3ccccc23)C(C)(C)N1C(=O)CCl	55.1*	88.5*	1.1	4.1	-6.3	100.3*	15.7	98.0*	17.4	697 NFkB conf=69.0*
C/C(=N\NC(=O)c1cc(-c2cccs2)nc2ccccc12)c1ccccn1	55.1*	25.1	-1.2	-1.2	102.2*	79.7*	13.8	74.8*	28.3
COc1ccc(OC)c(Nc2cc(-c3ccccc3)nc(N)n2)c1	56.5*	29.7	0.5	-6.9	15.4	69.2*	44.2	71.3*	72.3*
OCCCNc1c2ccccc2nc2ccccc12	84.0*	17.8	0.2	2.7	109.1*	79.1*	-23.1	81.9*	43.9*
O=C(COC(=O)/C=C/c1ccc(Cl)cc1Cl)NCC1CCCO1 (stereo not given)	-9.4	-5.0	-1.7	-1.3	-4.0	18.9	.	.	.
C#CC(=O)N(c1cc(OC)ccc1OC)C(C(=O)NC1CCCC1)c1cccs1 (stereo not given)	95.4*	98.5*	4.4	6.6	6.0	100.3*	85.0*	100.1*	52.1*	697 NFkB conf=105.4*
O=C(Nc1nc2c(s1)CCCC2)c1ccc(Br)s1	-190.1	-221.3	-1.0	5.7	20.2	-172.6	-104.8	.	.
COC(=O)c1ccc(C)c(NS(=O)(=O)c2ccc(C)c([N+](=O)[O-])c2)c1	6.9	10.6	-0.2	-1.0	-0.4	-13.0	.	.	.
C=C(C)COc1ccc(-c2n[nH]c(C)c2-c2ccc(OC)c(OC)c2)c(O)c1	66.9*	-13.2	0.3	10.0	20.5	70.9*	50.4*	53.6*	62.7*
COc1ccc(OC)c(C2C3=C(COC3=O)Nc3cc4c(cc32)OCO4)c1 (stereo not given)	77.5*	43.2*	.	-3.6	50.4	55.2*	42.2	68.5*	124.6*	697 NFkB conf=39.3*
SMILES	Jurkat NFkB inh	697 NFkB inh	A1 inh	NTR1 ag	Beta apoptosis	Mdm2 MdmX PPI	Jurkat NFkB conf	Mdm2-MdmX conf	Full FLuc ctr	others
O=C(Nc1ccc2nc3n(c(=O)c2c1)CCCCC3)c1c(F)ccc([N+](=O)[O-])c1F	72.7*	-326.4	2.4	34.7	105.2*	96.1*	34.5	100.0*	52.1*	697 NFkB conf=-227.1
COc1cc(/C=C2\SC(=S)N(CCC(=O)NC3CCCC3)C2=O)cc(OC)c1OC	18.9	8.2	0.4	2.1	-7.4	43.9	.	.	.
COc1ccc(C2=NOC(COc3ccc4c(C)cc(=O)oc4c3)C2)c(OC)c1 (stereo not given)	51.0*	-9.8	0.4	4.6	5.0	56.0*	35.2	56.4*	60.3*
Cc1cc(C(=O)CN2C(=O)c3ccccc3S2(=O)=O)c(C)n1CC1CCCO1 (stereo not given)	78.8*	44.5*	0.1	-0.1	-0.6	53.7*	21.8	37.0	8.8	697 NFkB conf=8.2
CCc1ccc(Nc2ncc3c(n2)CC(C)CC3=O)cc1 (stereo not given)	-172.0	-164.4	-4.9	1.7	-3.1	-116.3	-91.3	.	.
COc1cc(SC)ccc1C(=O)Nc1ccc(C)cc1	-171.0	-194.1	-2.4	3.0	3.6	-203.8	-111.9	.	.
